Bioassay records (PubChem BioAssay)
Most compounds without a hit are left out; they make up all but 1.9% or so of the library.
cytoskel mod: alters cytoskeleton assembly in HUVEC cells; 91,000 tested, 0.18% active; inhibition, % at 2 µM; HUVEC TNFa F-actin phalloidin imaging, high content;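 active means inhibition above the batch mean plus 3 SD and confirmed as a hit by visual image inspection, cut at about 30% in these data, passing the limit was not always enough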
sEH act: soluble epoxide hydrolase (human) activation; purified human sEH enzymatic activity, activator screen; activation, % at 2 µM; 91,000 tested, 0.04% active; in the data active means activation above about 37%
Calb biofilm kill: kills Candida albicans biofilms. inhibition, % at 6 µM. AID 834. 85,000 tested, 0.14% active. C. albicans biofilm + clotrimazole, Alamar Blue;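 active means inhibition above 20%; inactive means inhibition below 20%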;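 further: preformed 24 hr biofilms exposed to compound for 48 hr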
sEH inh: soluble epoxide hydrolase (human) inhibition. P34913. recombinant human sEH enzymatic activity assay. inhibition, % at 2 µM. 91,000 tested, 0.34% active. AID 707; in the data active means inhibition above about 80%
Measles CPE: protection of cells from measles virus. protection (pct of control), % at 4 µM. Measles virus-infected cells, CPE protection, absorbance. 140,000 tested, 1.5% active. AID 841; in the data active means protection mostly above about 24%, no sharp cut-off; inactive means mostly below about 26%
Of the large screens only hits and unclear results are named; the others gave an inactive call.

CC(Cc1ccccc1)NC(=O)NC(C)Cc1ccccc1 (stereo not drawn)	sEH inh 97.9
CNC(=S)NC1CC2CCCC(C1)N2CC(C)C (stereo not drawn)	none (no result: Calb biofilm kill)
CC(=O)NC(C)Cc1ccccc1 (stereo not drawn)	none
CC(=O)NC1CC2CCCC(C1)N2 (stereo not drawn)	cytoskel mod 67.2
CCCN1C2CCCC1CC(NC(C)=O)C2 (stereo not drawn)	Measles CPE 48.8
